From PMC12136788 come the findings set out here.

The chains are these.
B1: ENSG00000079335:stop:overlap|stop_codon|ENSG00000079335|stop_codon|NA|stop_codon (ssRNA)
RNA: GGGAGUUCUACAGUCCGACGAUCUUGGUGGAAAUCUUUCAAAAACACAAAACAUGGAACGAUUUGGAGAGGUAAGUUUUCCCUAGGAGAUUCUAUCUUCUUAAAACUGAUGUUCUGCAUUUGUUUCUCAGUUGGACCUAUAUACAACAGAGGAUUGAGCAUCA
B2: chr9:34635388:34635489:-|3pUTR|ENSG00000147955|msi1|FALSE|unique (ssRNA)
RNA: GGGAGUUCUACAGUCCGACGAUCGGGAUAUCCAUGCUUAUGUAUCCAAACACAGAGACCCAUGGGAACAAAUGAGACACAUAUAGAUACUGAGACCUGUGUGUACAGUAGGACCAUGCACUCACACCCAUCUGGAGAGGGAGCCAACAGAGGAUUGAGCAUCA
B3: chr12:54350855:54350965:+|3pUTR|ENSG00000111481|msi1|FALSE|unique (ssRNA)
RNA: GGGAGUUCUACAGUCCGACGAUCUUGCCCUGACAUUUUUGUAAAUUCUGUGCCCUUUGCUGUAGCUACACUUCAGAUUAAAGUAGGAGAAAGAAUGUGCUGAGUGUUUUCCUCCCUUUGCCUCUACCUGGCCCUCAUCCCAACCAACAGAGGAUUGAGCAUCA
B4: chr9:86945015:86945116:-|3pUTR|ENSG00000180447|msi1|FALSE|unique (ssRNA)
RNA: GGGAGUUCUACAGUCCGACGAUCUUGGUUUUGGAUAAGUUUGAGCCCUUGACCUUAAUUUCAUUGCUACCACUCUGAUCUCUUAGCACAUUUCUUAGGAUUAAGGGUCCAAAAAUGCUGAUCUAAGGGGUUGCCAUGGUGUUGCAACAGAGGAUUGAGCAUCA
B5: chr5:172042892:172042993:-|3pUTR|ENSG00000072786|msi1|total|mutant (ssRNA)
RNA: GGGAGUUCUACAGUCCGACGAUCGAUUCUCCCGCUUCAACCUUGAGCCGCUGGGACGACAGAUACAUGCUACUGCACCCAGCCCGGUUAAGGUUCUGUAUACUCUGUCUUUCUAAAGCAAUUCCCUGGAAAUUUUCUCAACAUCAACAGAGGAUUGAGCAUCA
B6: chr9:69711526:69711627:-|3pUTR|ENSG00000188647|unk|FALSE|unique (ssRNA)
RNA: GGGAGUUCUACAGUCCGACGAUCGAACUGCUGUAGUCUUCUGCAAUCAGUCUCUGUAUUGGUAUAUCCAGUACUAUCGGGUUUAGGUUCUUUUUAUUUUUCCUUAAAUCUUACUUGUUUCUAGCGUCUUAAGAGUGGUAAUGGCAACAGAGGAUUGAGCAUCA

The full ranking holds about 5,800 sequences; the median of “enrichment r” is about 0.54, and the highest 2% start at about 16. The list comes from a sample in which the highest values are over-represented; it also holds similar and randomly drawn sequences.

The target of this experiment is MSI1 full-length (mouse, UniProt Q61474 1-362). The experiment can be described thus: nsRBNS (natural sequence RNA bind-n-seq); RBNS binding buffer (assumed for nsRBNS): 25 mM Tris pH 7.5, 150 mM KCl, 3 mM MgCl2, 0.01% Triton X-100, 500 ug/ml BSA, 20 U/ml SUPERase-In, 4 C; UNK is unkempt and MSI1 is Musashi-1; names of the RNAs are library labels; protein concentration not given here; high values mean tight binding.
Chain of MSI1 full-length (Q61474 whole entry): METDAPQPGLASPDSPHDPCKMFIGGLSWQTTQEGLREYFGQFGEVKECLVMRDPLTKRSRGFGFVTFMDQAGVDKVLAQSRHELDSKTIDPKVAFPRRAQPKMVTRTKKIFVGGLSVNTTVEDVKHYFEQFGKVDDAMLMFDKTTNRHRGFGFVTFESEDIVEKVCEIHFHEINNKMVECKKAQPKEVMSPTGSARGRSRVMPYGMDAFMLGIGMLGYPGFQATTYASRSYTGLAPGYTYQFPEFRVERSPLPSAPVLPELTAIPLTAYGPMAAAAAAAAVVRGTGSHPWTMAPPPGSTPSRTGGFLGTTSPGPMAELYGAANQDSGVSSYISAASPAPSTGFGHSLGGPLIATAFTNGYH
In the case of B1, the binding signal amounted to 4.56 enrichment R.
B2 came in with a binding signal of 0.728 enrichment R.
B3 displayed a binding signal of 0.649 enrichment R.
In the case of B4 it was 0.273 enrichment R; in that of B5, 0.391 enrichment R; in that of B6, 3.44 enrichment R.
